Results filed as inconclusive are left out. Activity calls are given as the source filed them. Unless noted, calls come from the whole dose curve; as a rule, active = well fitted curve in the direction sought with a large enough effect in the repeat runs; inconclusive = weak or mixed curves; inactive = no such curve, though single readings can be large; an effect the other way counts as inactive or inconclusive.
Key:
[1] = qHTS assay to identify small molecule agonists of the peroxisome proliferator-activated receptor delta (PPARd) signaling pathway - cell viability counter screen (AID 743211); note: nearly all actives have a fitted effect of over 55% in size
Summary of the method: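 Tox21 library compounds, delivered in DMSO, were incubated 17 h with PPARd-bla HEK293H cells; cytotoxicity was taken from CellTiter-Glo luminescence read 30 min after reagent addition.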

[2] = biological target: Peroxisome proliferator-activated receptor delta (Homo sapiens) (UniProt Q03181); assay: qHTS assay to identify small molecule agonists of the peroxisome proliferator-activated receptor delta (PPARd) signaling pathway (AID 743212; calls by dose curve)
Sequence of Peroxisome proliferator-activated receptor delta (Homo sapiens) (Q03181 whole entry, looked up): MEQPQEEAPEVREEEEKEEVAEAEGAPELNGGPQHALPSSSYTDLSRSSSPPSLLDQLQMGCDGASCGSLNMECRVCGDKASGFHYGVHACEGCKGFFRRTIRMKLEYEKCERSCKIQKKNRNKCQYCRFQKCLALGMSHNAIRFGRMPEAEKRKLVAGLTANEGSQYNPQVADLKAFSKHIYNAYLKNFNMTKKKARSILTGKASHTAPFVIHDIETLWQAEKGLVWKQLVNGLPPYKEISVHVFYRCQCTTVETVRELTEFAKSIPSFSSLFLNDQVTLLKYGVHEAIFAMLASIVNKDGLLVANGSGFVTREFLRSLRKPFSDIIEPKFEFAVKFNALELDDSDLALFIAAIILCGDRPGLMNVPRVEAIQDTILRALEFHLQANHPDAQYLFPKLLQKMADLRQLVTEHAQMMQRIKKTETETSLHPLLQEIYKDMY
Summary of the method: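 Read-out: beta-lactamase FRET fluorescence after 2 h room-temperature incubation with LiveBLAzer B/G substrate. Cells were HEK293H carrying a UAS-bla reporter for PPARd, treated at 37 C with DMSO-dissolved compounds.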

[3] = biological target: Peroxisome proliferator-activated receptor delta (Homo sapiens) (UniProt Q03181); assay: qHTS assay to identify small molecule antagonists of the peroxisome proliferator-activated receptor delta (PPARd) signaling pathway (AID 743215; active = well fitted inhibition curve with a large enough effect in the signal ratio in the repeat runs, not every such curve was filed as active; the % refers to the signal ratio;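 note: cells stimulated with agonist L165041 at 300 nM final during compound exposure; series mostly up to about 62 µM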)
Summary of the method: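 Plated HEK293H PPARd-bla cells rested 5 h at 37 C and 5% CO2. Compound, then agonist L165041 at 300 nM final, was added; 17 h at 37 C followed. Substrate loading, 2 h room temperature, fluorescence measured.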

[4] = biological target: Bile acid receptor (Homo sapiens) (UniProt Q96RI1); assay: qHTS assay to identify small molecule agonists of the farnesoid-X-receptor (FXR) signaling pathway (AID 743220; active = well fitted activation curve with a large enough effect in the signal ratio in the repeat runs, not every such curve was filed as active; the % refers to the signal ratio)
Sequence of Bile acid receptor (Homo sapiens) (Q96RI1 whole entry, looked up): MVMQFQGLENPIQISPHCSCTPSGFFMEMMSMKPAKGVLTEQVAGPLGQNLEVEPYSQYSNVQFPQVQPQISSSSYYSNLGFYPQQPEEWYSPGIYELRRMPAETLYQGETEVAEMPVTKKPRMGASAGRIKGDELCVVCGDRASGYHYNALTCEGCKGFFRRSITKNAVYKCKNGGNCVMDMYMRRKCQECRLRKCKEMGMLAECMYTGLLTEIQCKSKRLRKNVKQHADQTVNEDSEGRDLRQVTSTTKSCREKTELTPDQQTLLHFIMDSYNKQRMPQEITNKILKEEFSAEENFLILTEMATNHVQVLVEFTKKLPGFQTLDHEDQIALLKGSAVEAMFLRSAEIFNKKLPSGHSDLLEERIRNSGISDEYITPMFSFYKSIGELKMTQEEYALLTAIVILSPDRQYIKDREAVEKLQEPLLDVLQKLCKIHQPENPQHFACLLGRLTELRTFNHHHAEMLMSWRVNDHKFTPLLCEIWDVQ
Summary of the method: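 FXR-UAS-bla HEK 293T cells carrying a UAS-driven beta-lactamase reporter were plated for 5 h at 37C/5% CO2, then exposed to DMSO-dissolved Tox21 10K compounds for 16 h at 37C. A LiveBLAzer B/G FRET substrate was loaded for 2 h at room temperature before fluorescence reading.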

[5] = qHTS assay to identify small molecule antagonists of the farnesoid-X-receptor (FXR) signaling pathway - cell viability counter screen (AID 743221; active = well fitted cell-killing curve with a large enough effect in the repeat runs, not every such curve was filed as active; note: nearly all actives have a fitted effect of over 50% in size)
Summary of the method: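 Cytotoxicity is taken from ATP luminescence (CellTiter-Glo, 30 min, room temperature) in FXR-bla HEK 293T cells previously incubated 16 h at 37 C with compound and chenodeoxycholic acid at 50 uM final.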

[6] = biological target: Vitamin D3 receptor (Homo sapiens) (UniProt P11473); assay: qHTS assay to identify small molecule agonists of the vitamin D receptor (VDR) signaling pathway (AID 743222; calls by dose curve)
Sequence of Vitamin D3 receptor (Homo sapiens) (P11473 whole entry, looked up): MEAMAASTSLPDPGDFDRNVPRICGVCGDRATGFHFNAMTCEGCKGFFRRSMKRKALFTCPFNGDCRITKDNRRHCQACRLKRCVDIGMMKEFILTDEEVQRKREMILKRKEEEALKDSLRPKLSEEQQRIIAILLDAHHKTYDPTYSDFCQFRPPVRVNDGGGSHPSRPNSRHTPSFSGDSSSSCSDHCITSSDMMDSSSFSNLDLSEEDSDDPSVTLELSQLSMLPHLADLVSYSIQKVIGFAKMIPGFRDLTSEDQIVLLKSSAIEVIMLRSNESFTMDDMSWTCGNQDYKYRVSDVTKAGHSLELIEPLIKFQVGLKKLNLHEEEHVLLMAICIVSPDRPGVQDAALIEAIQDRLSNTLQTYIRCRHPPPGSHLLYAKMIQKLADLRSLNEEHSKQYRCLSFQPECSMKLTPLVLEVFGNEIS
Summary of the method: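 Fluorescence from cleaved LiveBLAzer B/G FRET substrate served as readout. VDR-bla cells had been treated 16 h at 37C with test compounds in DMSO, following a 4 h settling period, and substrate was loaded for 2 h at RT.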

[7] = biological target: Vitamin D3 receptor (Homo sapiens) (UniProt P11473); assay: qHTS assay to identify small molecule antagonists of the vitamin D receptor (VDR) signaling pathway (AID 743223; active = well fitted inhibition curve with a large enough effect in the signal ratio in the repeat runs, not every such curve was filed as active; the % refers to the signal ratio)
Summary of the method: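 Quantitative HTS in VDR-bla reporter cells stimulated with 1alpha,25-dihydroxyvitamin D3, 3 nM final. Compound exposure 16 h, 37C, 5% CO2. Read-out: beta-lactamase FRET substrate fluorescence, 2 h RT.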

[8] = qHTS assay to identify small molecule agonists of the vitamin D receptor (VDR) signaling pathway - cell viability counter screen (AID 743224); note: series mostly up to about 63 µM; nearly all actives have a fitted effect of over 50% in size
Summary of the method: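 Compounds were pin-transferred onto VDR-bla cells plated 4 h earlier; following 16 h incubation at 37C, cell viability was quantified by CellTiter-Glo luminescence after 30 min at room temperature.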

[9] = qHTS assay to identify small molecule antagonists of the vitamin D receptor (VDR) signaling pathway - cell viability counter screen (AID 743225); note: nearly all actives have a fitted effect of over 50% in size
Summary of the method: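 Same-well multiplex: following 16 h treatment of HEK 293T cells carrying a UAS-driven beta-lactamase reporter with compound and agonist (3 nM final), and a 2 h FRET substrate step, CellTiter-Glo was added and luminescence read after 30 min.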

[10] = qHTS assay to identify small molecule agonists of the NFkB signaling pathway - cell viability counter screen (AID 1159515; calls by dose curve; note: series mostly up to about 61 µM; nearly all actives have a fitted effect of over 55% in size)
Summary of the method: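 Parallel cytotoxicity counter screen in ME-180 cells carrying an NFkB-response-element beta-lactamase reporter, 2,000 cells/well. Compound exposure lasted 5 hr at 37 C, 5% CO2. Cell viability was quantified by CellTiter-Glo luminescence.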

[11] = qHTS assay to identify small molecule agonists of the endoplasmic reticulum stress response signaling pathway (AID 1159516; active = well fitted activation curve with a large enough effect in the signal ratio in the repeat runs, not every such curve was filed as active; the % refers to the signal ratio)
Summary of the method: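 Using a HeLa line with an ESRE-driven beta-lactamase gene, agonist activity was measured by FRET substrate fluorescence (460 and 530 nm emission) after cells were treated with compounds for 5 hr at 37 C and 5% CO2.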

[12] = qHTS assay to identify small molecule agonists of the endoplasmic reticulum stress response signaling pathway - cell viability counter screen (AID 1159517; calls by dose curve;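 note: HeLa cells carrying an ER stress response element beta-lactamase reporter; series mostly up to about 61 µM; nearly all actives have a fitted effect of over 50% in size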)
Summary of the method: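 Steps: seed 1,500 ESRE-bla HeLa cells per well; incubate overnight at 37 C, 5% CO2; add compounds in DMSO for 5 hr; run FRET substrate 2 hr RT; add CellTiter-Glo, wait 30 min, read luminescence.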

[13] = qHTS assay to identify small molecule antagonists of the retinoid-related orphan receptor gamma (ROR-gamma) signaling pathway - cell viability counter screen (AID 1159520); note: nearly all actives have a fitted effect of over 50% in size
Summary of the method: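 Tet-on ROR gamma CHO cells were given compounds for 2 hr, then doxycycline hyclate at 1 uM final, and incubated 16 hr at 37 C. Viability was measured as ATP content by CellTiter-Glo luminescence.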

[14] = biological target: Nuclear receptor ROR-gamma (Homo sapiens) (UniProt P51449); assay: qHTS assay to identify small molecule antagonists of the retinoid-related orphan receptor gamma (ROR-gamma) signaling pathway (AID 1159521)
Summary of the method: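 Inducible-expression reporter assay: doxycycline (1 uM final) switched on RORγ in CHO cells bearing a ROR response element-luciferase construct, with test compounds present from 2 h beforehand. Decreased luminescence after 16 h defined antagonist activity.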

[15] = qHTS assay to identify small molecule agonists of the AP-1 signaling pathway - cell viability counter screen (AID 1159525; calls by dose curve; note: nearly all actives have a fitted effect of over 55% in size)
Summary of the method: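 Same-well cytotoxicity counter screen of the Tox21 10K library in ME-180 cells. The readout is ATP-dependent luminescence after 5 h compound treatment. Data are normalised to DMSO and tetra n-octyl ammonium bromide controls.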

[16] = qHTS assay to identify small molecule agonists of the AP-1 signaling pathway (AID 1159526; calls by dose curve)
[17] = biological target: Retinoic acid receptor RXR-alpha (Homo sapiens) (UniProt P19793); assay: qHTS assay to identify small molecule agonists of the RXR signaling pathway (AID 1159527; calls by dose curve; note: nearly all actives have a fitted effect of over 35% in size)
Sequence of Retinoic acid receptor RXR-alpha (Homo sapiens) (P19793 whole entry, looked up): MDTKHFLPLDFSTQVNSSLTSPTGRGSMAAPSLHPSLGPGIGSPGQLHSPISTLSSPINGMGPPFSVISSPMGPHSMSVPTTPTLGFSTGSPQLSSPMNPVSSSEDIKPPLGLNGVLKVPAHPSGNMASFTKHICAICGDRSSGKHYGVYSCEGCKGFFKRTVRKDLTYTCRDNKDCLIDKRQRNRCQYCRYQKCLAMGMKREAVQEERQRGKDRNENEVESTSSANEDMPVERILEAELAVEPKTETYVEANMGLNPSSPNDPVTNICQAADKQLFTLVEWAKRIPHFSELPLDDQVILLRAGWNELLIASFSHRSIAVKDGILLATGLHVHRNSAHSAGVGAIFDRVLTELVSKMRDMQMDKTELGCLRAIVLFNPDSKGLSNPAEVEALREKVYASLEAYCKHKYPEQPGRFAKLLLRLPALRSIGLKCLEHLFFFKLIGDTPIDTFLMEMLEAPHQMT
Summary of the method: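 Compounds in DMSO were added to RXR-alpha-UAS-bla HEK 293T cells kept in 2% charcoal-stripped serum, and incubated 16 hr at 37 C with 5% CO2. Reporter signal came from a 2 hr B/G FRET substrate step.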

[18] = qHTS assay to identify small molecule antagonists of the peroxisome proliferator-activated receptor delta (PPARd) signaling pathway - cell viability counter screen (AID 743213); note: nearly all actives have a fitted effect of over 50% in size
Summary of the method: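 PPARd-bla HEK293H cells (3000/well) got compound plus 300 nM L165041 agonist for 17 h at 37 C. Viability in the same wells came from CellTiter-Glo luminescence after 30 min at room temperature.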

[19] = biological target: Bile acid receptor (Homo sapiens) (UniProt Q96RI1); assay: qHTS assay to identify small molecule antagonists of the farnesoid-X-receptor (FXR) signaling pathway (AID 743217; active = well fitted inhibition curve with a large enough effect in the signal ratio in the repeat runs, not every such curve was filed as active; the % refers to the signal ratio)
Summary of the method: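 Screen of the Tox21 10K library in quantitative HTS format using FXR-UAS-bla HEK 293T reporter cells. Agonist chenodeoxycholic acid, 50 uM final, added with compounds; 16 h incubation at 37 °C; beta-lactamase FRET fluorescence measured.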

[20] = qHTS assay to identify small molecule agonists of the farnesoid-X-receptor (FXR) signaling pathway - cell viability counter screen (AID 743218); note: nearly all actives have a fitted effect of over 45% in size
Summary of the method: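 Viability of FXR-bla HEK 293T cells is measured by ATP-based CellTiter-Glo luminescence following 16 h compound treatment at 37 C and a prior 2 h room-temperature beta-lactamase substrate step.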

Measured: Potency

COC(=O)CSc1cc(N=c2sc(=O)n3n2CCCC3)c(F)cc1Cl
not listed: [18] | [19] | [20]
inactive: all other assays above

O=[N+]([O-])c1cccc(Cl)c1Cl
not listed: [7] | [9] | [17]
inactive: all other assays above

Cc1cc(C)c(S(=O)(=O)O)cc1N=Nc1cc(S(=O)(=O)O)c2ccccc2c1O
not listed: [4] | [19]
inactive: all other assays above

CC(C)(C)c1ccc(S)cc1
not listed: [4] | [7] | [17] | [19]
inactive: all other assays above

COc1ccc([C@@H]2Sc3ccccc3N(CCN(C)C)C(=O)[C@@H]2OC(C)=O)cc1
not listed: [4] | [9] | [17] | [18] | [19]
inactive: all other assays above

CC(C)=CCCC(C)CC=O (stereo not given)
not listed: [2] | [3] | [5] | [7] | [17]
inactive: all other assays above

NC1CCN(c2nc3c(cc2F)c(=O)c(C(=O)O)cn3-c2ccc(F)cc2F)C1 (stereo not given)
not listed: [2] | [3] | [4] | [6] | [7] | [17] | [19]
inactive: all other assays above

CCCC(=O)OCC
not listed: [3] | [4] | [7] | [8] | [9] | [17] | [19]
inactive: all other assays above

NC(=S)N/N=C/c1cccnc1
not listed: [3] | [4] | [17] | [19] | [20]
inactive: all other assays above

CCCCCCCCCC=O
not listed: [2] | [3] | [4] | [7] | [9] | [17] | [19]
inactive: all other assays above

Cc1ccc(C(=O)C(C)CN2CCCCC2)cc1 (stereo not given)
not listed: [2] | [3] | [7] | [9] | [17]
inactive: all other assays above

Cc1cc(NC(=O)C(=O)O)cc(C)c1Oc1ccc(O)c2c1CCC2
not listed: [3] | [7] | [9] | [17] | [19] | [20]
inactive: all other assays above

Cn1c(=O)c2c(ncn2CC(O)CO)n(C)c1=O (stereo not given)
not listed: [3] | [4] | [7] | [17] | [18] | [20]
inactive: all other assays above

Cc1ccccn1
not listed: [2] | [3] | [5] | [7] | [17] | [19]
inactive: all other assays above

CCOC(=S)SSC(=S)OCC
not listed: [3] | [4] | [17] | [19] | [20]
inactive: all other assays above

O=C(O)C(c1ccc(Cl)cc1)c1ccc(Cl)cc1
not listed: [3] | [7] | [9] | [17] | [19]
inactive: all other assays above

O=C1c2cccc(O)c2C(=O)c2c(O)cc(CO)cc21
not listed: [2] | [3] | [17] | [19]
inactive: all other assays above

CC(C)(C)c1cc(CO)cc(C(C)(C)C)c1O
not listed: [2] | [3] | [5] | [17] | [19]
inactive: all other assays above
